Screens from PubChem.
Only some compounds are listed: those with a hit (about 2.4% of all), similar ones and a draw of the others.
SENP8 block-1 – human SENP8 protease inhibitors, primary screen, biochemical, fluorescence, Nedd8 protein substrate, uHTS. recombinant SENP8. inhibition, % at 20 µM. hit rate 0.64% among 360,000. AID 602440, 2012; in the data active = inhibition mostly above about 40%, no sharp cut-off; inactive = mostly below about 27%
Target sequence (Q96LD8 whole entry, looked up): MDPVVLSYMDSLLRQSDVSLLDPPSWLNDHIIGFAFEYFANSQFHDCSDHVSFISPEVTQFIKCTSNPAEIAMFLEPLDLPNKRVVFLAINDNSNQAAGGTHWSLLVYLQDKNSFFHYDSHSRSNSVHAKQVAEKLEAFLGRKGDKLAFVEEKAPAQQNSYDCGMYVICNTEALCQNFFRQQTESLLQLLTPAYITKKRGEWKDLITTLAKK
SENP6 block – SENP6 protease inhibitors, primary screen, biochemical, luminescence, uHTS; Sentrin-specific protease 6 (Homo sapiens), Q9GZR1; Recombinant SENP6 catalytic domain, aminoluciferin luminescence; inhibition, % at 10 µM; hit rate 1.8% among 330,000;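 active = inhibition above about 50% at the single tested dose, limit read from the data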;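 also: plate controls were DMSO wells with enzyme for no effect and DMSO wells lacking enzyme for full effect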
Platelet DG rel – inhibitors of platelet dense granule secretion, primary screen, cell-based, MLPCN, human platelets. inhibition, %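 (compounds screened at 7.5 µM in platelet-rich plasma)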. human platelet-rich plasma, SFLLRN dense granule ATP release, luminescence. hit rate 0.22% among 300,000;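 active = mean replicate score, as percent of positive control, at or above 50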
SENP7 inh – SENP7 protease inhibitors, primary screen, biochemical, luminescence, uHTS. AID 434973, 2010. hit rate 1.5% among 330,000. recombinant SENP7, Z-RLRGG-aminoluciferin luminescence, 40 min. inhibition, % at 5 µM;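 active = inhibition above about 50% at the single test dose, limit read from the data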;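 also: plate controls were DMSO with enzyme for no effect and no enzyme buffer wells for full effect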
SENP8 block-2 – SENP8 protease inhibitors, primary screen, biochemical, luminescence | Sentrin-specific protease 8 (Homo sapiens), Q96LD8 | purified SENP8, Z-RLRGG-aminoluciferin cleavage | inhibition, % at 10 µM | hit rate 1.2% among 330,000; in the data active = inhibition above about 50%
SENP8 confirm – SENP8 protease inhibitors, retest, confirmation, biochemical, luminescence, single concentration; shares compounds with SENP7 inh; Recombinant SENP8, Z-RLRGG-aminoluciferin luminescence, 60 min; inhibition, % at 12.5 µM; hit rate 40% among 6,200; AID 488912, 2010;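 active = mean inhibition across replicates above about 50%, limit read from the data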
SENP6 confirm – SENP6 protease inhibitors, confirmation, biochemical, luminescence, single concentration | shares compounds with SENP7 inh | recombinant SENP6, Z-RLRGG-aminoluciferin luminescence | inhibition, % at 12.5 µM | hit rate 58% among 6,200 | AID 488915, 2010
SENP7 conf – SENP7 protease inhibitors, retest, confirmation, biochemical, luminescence, single concentration | shares compounds with SENP7 inh | inhibition, % at 12.5 µM | AID 488917, 2010 | hit rate 69% among 6,200 | recombinant SENP7, Z-RLRGG-aminoluciferin luminescence, 40 min
Casp3 select – caspase-3 protease inhibitors, confirmation, selectivity assay for SENP inhibitor project, biochemical, single concentration | hit rate 60% among 6,200 | purified caspase-3, Z-DEVD-aminoluciferin luminescence, 60 min | inhibition, % at 12.5 µM | AID 488918, 2010 | shares compounds with SENP7 inh;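 active = mean inhibition above about 50%, limit read from the data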;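 also: plate controls were enzyme with DMSO for no effect and wells without caspase-3 for full effect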
Target sequence (P42574 28-227 limits assumed): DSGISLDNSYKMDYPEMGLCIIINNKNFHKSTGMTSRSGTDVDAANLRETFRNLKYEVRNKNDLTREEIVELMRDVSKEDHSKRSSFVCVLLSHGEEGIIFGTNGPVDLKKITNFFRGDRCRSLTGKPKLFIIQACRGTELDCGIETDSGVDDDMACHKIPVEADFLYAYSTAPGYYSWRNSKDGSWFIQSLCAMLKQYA
SENP luc ctr – luminescence interference (SENP counter-screen); inhibition, % at 12.5 µM; shares compounds with SENP7 inh; Pre-incubated SENP8/Z-RLRGG-aminoluciferin, luciferase luminescence interference; hit rate 39% among 6,200;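 active = mean inhibition above about 50% when retested at one dose, limit read from the data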;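 also: plate controls were DMSO wells with completed reaction for no effect and substrate without enzyme for full effect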
* marks the source's active call; other numbers are inactive results.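 The calls were made as follows, unless noted: active = mean inhibition above about 50% in the one-dose retest (limit read from the data); inactive = the rest.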

`COc1ccccc1NS(=O)(=O)c1cc(NC(=O)CCc2nc3ccccc3c(=O)[nH]2)ccc1C` gave SENP8 block-1 -24.2, SENP6 block -6.8, Platelet DG rel -0.4, SENP7 inh -6.1 and SENP8 block-2 0.4.
O=C1C(c2ccnc3ccccc23)=C(O)c2ccccc21 was read as SENP8 block-1 61.8*, SENP6 block 64.4*, Platelet DG rel 19.5, SENP7 inh 96.9*, SENP8 block-2 38.9, SENP8 confirm 85.7*, SENP6 confirm 86.4*, SENP7 conf 96.7*, Casp3 select 94.3* and SENP luc ctr 87.8*.
For COc1ccc(CCNC(=O)CCCc2ccccc2)cc1OC the results were SENP8 block-1 13.2, SENP6 block -39.8, Platelet DG rel 4.4, SENP7 inh -8.1 and SENP8 block-2 -14.7.
Cc1cc(N2CCN(C)CC2)nc2ccc(NC(=S)N3CCN(c4ccc(Cl)cc4)CC3)cc12 was read as SENP8 block-1 -386.8, SENP6 block 54.7*, Platelet DG rel 1.9, SENP7 inh 7.7, SENP8 block-2 1.6, SENP8 confirm 12.0, SENP6 confirm 6.2, SENP7 conf 8.7, Casp3 select 4.7 and SENP luc ctr 3.3.
[O-][n+]1ccc(CC(O)(C(F)(F)F)C(F)(F)F)cc1 was read as SENP8 block-1 13.4.
`O=C(N/N=C/c1ccc(OC(=O)c2cccs2)cc1)c1cccc(F)c1` gave SENP8 block-1 17.2, SENP6 block 16.4, Platelet DG rel -2.0, SENP7 inh 72.4*, SENP8 block-2 2.6, SENP8 confirm -9.4, SENP6 confirm -4.2, SENP7 conf -4.3, Casp3 select 25.1 and SENP luc ctr 4.5.
`CCNC(=O)N(C)C[C@H]1N[C@@](C)(C(=O)OC)[C@H]2C(=O)N(C)C(=O)[C@@H]12` gave SENP8 block-1 1.3, SENP6 block -30.3, SENP7 inh -3.6 and SENP8 block-2 -9.1.
`CCn1c(SCC(=O)N/N=C/c2ccccc2OCC(=O)O)nnc1-c1ccccc1` gave SENP6 block 69.9*, Platelet DG rel 3.1, SENP7 inh -3.5, SENP8 block-2 1.4, SENP8 confirm -3.0, SENP6 confirm -0.1, SENP7 conf -2.6, Casp3 select 5.8 and SENP luc ctr 7.0.
For Nc1ccc(C(=O)OCC(=O)NC(=O)c2ccccc2)cc1[N+](=O)[O-] the results were SENP8 block-1 8.6, SENP6 block -1.3, Platelet DG rel -0.9, SENP7 inh -1.9 and SENP8 block-2 1.9.
Screening Cn1c2ccccc2c2nnc(SCc3nnc(-c4ccccc4)o3)nc21 returned SENP6 block -2.0, Platelet DG rel -6.0, SENP7 inh 0.6 and SENP8 block-2 6.1.
`CC(C)CN(C(=O)CSc1nc(N)cc(N)n1)C1CCS(=O)(=O)C1` (configuration not stated) gave SENP8 block-1 -5.3, SENP6 block -15.8, SENP7 inh -2.3 and SENP8 block-2 -13.5.
`Cc1ccc(CONC(=O)c2cccc(C)c2)cc1` gave SENP8 block-1 9.0, SENP6 block 64.6*, SENP7 inh 48.1, SENP8 block-2 34.0, SENP8 confirm 46.2, SENP6 confirm 43.2, SENP7 conf 78.4*, Casp3 select 76.7* and SENP luc ctr 56.0*.
`Oc1cccc(/C=N/N=C/c2cccc(O)c2O)c1O` gave SENP8 block-1 20.4, SENP6 block 96.2*, Platelet DG rel inconclusive, SENP7 inh 93.7*, SENP8 block-2 91.7*, SENP8 confirm 93.9*, SENP6 confirm 94.0*, SENP7 conf 100.4*, Casp3 select 92.4* and SENP luc ctr 27.3.
Screening Cn1ccnc1SCC(=O)c1ccc(O)cc1 returned SENP8 block-1 18.3, SENP6 block 54.7*, Platelet DG rel 16.3, SENP7 inh 40.1, SENP8 block-2 25.6, SENP8 confirm 21.3, SENP6 confirm 16.4, SENP7 conf 66.9*, Casp3 select 80.1* and SENP luc ctr 52.5*.
Screening CC(=O)c1ccc(NC(=O)c2noc3c2CCCCC3)cc1 returned SENP8 block-1 3.1, SENP6 block 26.0, Platelet DG rel 0.0, SENP7 inh 22.1 and SENP8 block-2 -6.3.
Screening CN(C)c1ccnc2sc3c(SCc4ccc(Cl)cc4)ncnc3c12 returned SENP8 block-1 -101.3, SENP6 block 2.5, Platelet DG rel -20.3, SENP7 inh 57.7*, SENP8 block-2 -8.5, SENP8 confirm -2.3, SENP6 confirm 5.1, SENP7 conf 3.3, Casp3 select 19.4 and SENP luc ctr 9.1.
`CCc1cc(C(=O)OCC(=O)NCCc2ccccc2)sc1C` gave SENP8 block-1 9.0.
`O=S(=O)(NNc1ncc(C(F)(F)F)cc1Cl)c1ccccc1` gave SENP8 block-1 11.1, SENP6 block -3.2, SENP7 inh 9.6 and SENP8 block-2 2.2.
Screening COc1cccc([C@@H]2CC=C(C(=O)O)[C@H](c3ccccc3F)N2S(=O)(=O)c2ccc(C)cc2)c1 returned SENP8 block-1 3.8, SENP6 block -0.2, SENP7 inh 3.6 and SENP8 block-2 3.5.
For O=C(Nc1ccc(OC(F)(F)F)cc1)c1[nH]ncc1[N+](=O)[O-] the results were SENP8 block-1 1.2, SENP6 block 71.5*, Platelet DG rel -0.6, SENP7 inh 31.6, SENP8 block-2 55.8*, SENP8 confirm 70.2*, SENP6 confirm 67.7*, SENP7 conf 88.0*, Casp3 select 58.7* and SENP luc ctr 70.1*.
COC(=O)C(N)Cc1ccc(O)c(O)c1 (configuration not stated) was read as SENP8 block-1 5.8, SENP6 block 18.5, Platelet DG rel 0.1, SENP7 inh 0.2 and SENP8 block-2 5.4.
